Screening data: PubChem BioAssay, National Center for Advancing Translational Sciences (NCATS)
FMDV antiviral: High Throughput Screening for Foot and Mouth Disease Virus Antivirals. FMDV antiviral cell-based qHTS. Potency, µM (doses to about 57.9 µM), hits mostly inhibitors. actives 1.2% (n = 410,000); calls by dose curve; tested in HEK293T cells; also: read-out not given here; nearly all actives have a fitted effect of over 45% in size
HCMV antiviral: qHTS Assay for inhibitors of the human cytomegalovirus (HCMV); AID 1259415, 2018; HFF cells, HCMV-luciferase reporter, 72 h; active compounds read low; activity change, negative = inhibition, % at 57.5 µM; actives 4.5% (n = 410,000); in the data active = activity change below about -60%; inconclusive = no clear call, values can overlap the other calls; inactive = above about -39%
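Screen run at 2 compound doses on HFFs infected with reporter HCMV, MOI 1 PFU/cell. Luciferase activity from cell lysates at 72 h post infection gave inhibition relative to buffer-only and Salinomycin wells.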
AmpC no deterg: qHTS Inhibitors of AmpC Beta-Lactamase (assay without detergent); P00811; AmpC nitrocefin hydrolysis, absorbance 480 nm, 0.0001% Triton; Potency, µM (series often up to 57.1 µM), actives largely listed as inhibitors; actives 0.52% (n = 330,000); also: nearly all actives have a fitted effect of over 20% in size
Target sequence (P00811 whole entry, looked up): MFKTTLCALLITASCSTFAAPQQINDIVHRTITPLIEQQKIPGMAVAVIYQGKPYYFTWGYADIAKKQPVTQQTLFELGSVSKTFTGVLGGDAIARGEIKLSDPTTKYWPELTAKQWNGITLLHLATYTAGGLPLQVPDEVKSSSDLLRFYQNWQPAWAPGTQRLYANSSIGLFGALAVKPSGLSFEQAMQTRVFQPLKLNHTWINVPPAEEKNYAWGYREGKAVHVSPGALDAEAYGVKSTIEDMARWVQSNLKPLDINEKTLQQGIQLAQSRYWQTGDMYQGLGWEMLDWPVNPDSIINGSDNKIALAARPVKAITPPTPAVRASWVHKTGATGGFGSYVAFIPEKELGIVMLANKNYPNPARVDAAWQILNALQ
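AmpC (5.3 nM in the dispensed reagent) in 20 mM phosphate pH 7.0 with 0.01% (detergent screen) or 0.0001% Triton X-100 was preincubated with compounds for 15 min at room temperature. Nitrocefin was then added from an 800 uM solution, and hydrolysis was followed at 480 nm.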
HCV inh: qHTS Assay for Inhibitors of Hepatitis C Virus (HCV); Huh7.5.1 HCVcc-Cre infection, luciferase reporter, 44 h; Potency, µM (titrated, usually from 41.8 µM), usual class: inhibitors; actives 3.4% (n = 340,000)
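Whole-lifecycle infectious HCVcc-Cre system; cells 1,000/well, compound then virus (~0.5 moi) added 4 h after plating, 44 h culture. Luciferase read 15 sec following 15 min substrate incubation, room temp.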
AmpC detergent: qHTS Inhibitors of AmpC Beta-Lactamase (assay with detergent) | AmpC hydrolysis of nitrocefin, absorbance 480 nm, 0.01% Triton | Potency, µM (top dose mostly 114 µM), most hits filed as inhibitors | actives 0.041% (n = 370,000); also: nearly all actives have a fitted effect of over 25% in size
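AmpC (5.3 nM in the dispensed reagent) in 20 mM phosphate pH 7.0 with 0.01% (detergent screen) or 0.0001% Triton X-100 was preincubated with compounds for 15 min at room temperature. Nitrocefin was then added from an 800 uM solution, and hydrolysis was followed at 480 nm.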
Large screens that a line does not name were inactive. Rows were chosen to be rich in hits. Some 7.3% of all compounds tested hit in one or more screens of this group. Unless noted, calls follow the shape of the dose curve; as a rule, active = well fitted curve in the direction sought with a large enough effect; inconclusive = small, poorly fitted or top-dose-only effect, or another doubt; inactive = no such curve, though single readings can be large; an effect the other way counts as inactive or inconclusive.

CC(C)(C)c1ccc(-c2nc(-c3ccncc3)no2)cc1	FMDV antiviral inconclusive, HCMV antiviral -70
CCCCC(=O)NC(c1cccs1)c1cc(Cl)c2cccnc2c1O (stereo not drawn)	HCMV antiviral -100, HCV inh 2.2µM
CC(C)(C(=O)NCc1ccco1)n1cc(NC(=O)c2cncc(Br)c2)cn1	none (no result: FMDV antiviral, AmpC no deterg, HCV inh, AmpC detergent)
CC(=O)Nc1cc(-c2ccc(N3CCN(C)CC3)cc2)cn2c(-c3ccccc3)cnc12	HCMV antiviral -60 (no result: AmpC no deterg, HCV inh, AmpC detergent)
COc1ccc(Cc2c(-c3ccc(OC)c(OC)c3)nc3c(C)cc(Br)cn23)c(C)c1	FMDV antiviral inconclusive, HCMV antiviral -61 (no result: AmpC no deterg, HCV inh, AmpC detergent)
COc1ccc(C(=O)N/N=C/c2ccc(N(C)c3ccccc3)cc2)cc1	FMDV antiviral 32µM, HCV inh 7.1µM (no result: AmpC no deterg, AmpC detergent)
CC[C@H](C)[C@H]1CNC(=S)N1CC1CCN(CCCCc2ccccc2)CC1	none (no result: AmpC no deterg, AmpC detergent)
COC(=O)[C@]12CCCCC=C1N(CCc1ccc(OC)c(OC)c1)C(=O)[C@H](CC(=O)NCc1cccs1)C2	none (no result: AmpC no deterg, HCV inh, AmpC detergent)
CC(C)(C)C(=O)Nc1ccc(C(=O)N/N=C/c2ccccc2OC(=O)c2ccccc2)cc1	HCV inh inconclusive
Cc1cc(C(=O)N(C)C2CCCCC2)no1	AmpC detergent inconclusive
CCCN(CC1CC1)S(=O)(=O)c1ccc(S(N)(=O)=O)cc1	AmpC no deterg 0.5µM, AmpC detergent inconclusive
CCOC(=O)Nc1ccc(C)cc1NC(=O)OCC	none
Cc1ccc2onc(CC(=O)Nc3cc(F)ccc3F)c2c1	none (no result: AmpC no deterg, HCV inh)
O=C(Nc1ccc(NC(=S)NC(=O)c2cccs2)cc1)c1ccco1	HCMV antiviral -87
COc1ccc(C)cc1N1C(=N)/C(=C2/Nc3ccccc3S2)C(c2ccccc2)C1=O (stereo not drawn)	FMDV antiviral 25µM
Cc1c(CCOC(=O)C23CC4CC(CC(C)(C4)C2)C3)sc[n+]1CC(=O)c1ccccc1	FMDV antiviral inconclusive, HCV inh inconclusive
Cc1csc(SCC(=O)N2CCCC2)n1	HCMV antiviral -71, AmpC detergent inconclusive
Cc1csc(SCC(=O)N2CCN(S(=O)(=O)c3ccccc3)CC2)n1	none
O=C1c2ccccc2C(=O)N1CC(=O)N1c2ccccc2CCc2ccccc21	none
Cc1ccc(NP(=O)(Nc2ccc(C)cc2)Nc2ccc(C)cc2)cc1	HCV inh inconclusive
Cc1ccc(S(=O)(=O)N(C)C)cc1NC(=O)C(C)N(C)CCOc1ccc(Cl)cc1 (stereo not drawn)	FMDV antiviral inconclusive, HCMV antiviral -78, HCV inh 10µM, AmpC detergent inconclusive
CN(C)CCNC(=O)c1cccc(-c2cnc3c(NC=O)cc(-c4cc(F)c(F)c(F)c4)cn23)c1	HCMV antiviral -76 (no result: AmpC no deterg, HCV inh, AmpC detergent)
Cc1ccc(CNc2nc(C)c(-c3ccn(CCN4CCOCC4)n3)s2)o1	none (no result: HCMV antiviral, AmpC no deterg, HCV inh, AmpC detergent)
COc1ccc(C(NC(C)=O)c2cc(Cl)c3cccnc3c2O)cc1 (stereo not drawn)	HCMV antiviral -99, HCV inh 10µM, AmpC detergent inconclusive
Cc1ccc(S(=O)(=O)N2[C@@H](c3cccc(Cl)c3)C(C(=O)OC(C)(C)C)=CC[C@H]2c2cccc(Cl)c2)cc1	FMDV antiviral inconclusive (no result: AmpC no deterg, HCV inh, AmpC detergent)
CCOc1ccc(CCNC(=O)c2cn(CC)c3ccc(S(=O)(=O)N4CCCCCC4)cc3c2=O)cc1OCC	none (no result: AmpC no deterg, HCV inh)
C=CCN(CC=C)S(=O)(=O)c1ccc(NC(=S)NC(=O)c2ccc(-c3ccccc3)cc2)cc1	FMDV antiviral inconclusive, HCV inh inconclusive
COc1ccc(/C=N/Nc2nnc(-c3ccccc3)c(=O)[nH]2)cc1	HCMV antiviral -100
Cn1cc([N+](=O)[O-])c(C(=O)Nc2ccc(Br)cn2)n1	HCMV antiviral -65, HCV inh 11µM
O=C1OCC2=C1C(c1ccc(F)cc1)c1cc3c(cc1N2)OCO3 (stereo not drawn)	FMDV antiviral inconclusive, HCMV antiviral -93, HCV inh inconclusive, AmpC detergent inconclusive
COc1ccc(C(=O)Nc2nccs2)cc1[N+](=O)[O-]	none
O=C(CCC(=O)N1CCSc2ccccc21)NCc1ccc(Cl)cc1	none
Cc1ccc(C)c(NC(=O)CSc2nc(C)cs2)c1	none
CC(C)(C)C(=O)Nc1ccc(C(=O)N/N=C/c2ccccc2OC(=O)c2ccc(Cl)cc2)cc1	HCV inh 10µM
CCN(CC)c1ccc(NC(=S)NC(=O)c2cccs2)cc1	HCMV antiviral -101, HCV inh 13µM
